PrP 5UTR inh = inhibition of PrP 5' UTR reporter expression; inhibition, % (test concentration not listed); cell-based PrP 5' UTR mRNA reporter, plate reader; 340,000 compounds, 0.35% hits; in the data active = inhibition above about 52%
BJeLR lethal = kills HRASV12-expressing BJeLR cells | BJeLR (HRASV12) viability, CellTiter-Glo ATP luminescence, 48 h | inhibition, % (no concentration beside the values) | 300,000 compounds, 0.17% hits; in the data active = inhibition above about 50%
PrPC surface inh = reduces human prion protein on the cell surface. cell surface PrPC, TR-FRET read-out. inhibition, % at 13.8 µM. 370,000 compounds, 0.43% hits. AID 720596; in the data active = inhibition above about 24%
PfHsp40 rescue = restores yeast growth despite PfHsp40 toxicity; AID 504582; growth rescue, % at 12.5 µM; S. cerevisiae expressing PfHsp40, growth rescue, ATP luminescence; 340,000 compounds, 0.68% hits; in the data active = growth rescue above about 28%, passing the limit was not always enough;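 also: yeast W303a lacking pdr1 and pdr3 grown in galactose medium; growth measured after three days at 30 °C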
Y pestis TopoI = blocks Yersinia pestis topoisomerase I activity; Y. pestis Topo-I cleavage product accumulation, plate reader; activity, % at 10 µM; 360,000 compounds, 0.064% hits; in the data active = activity above about 50%, passing the limit was not always enough
CCHF vOTU inh = CCHFV vOTU protease inhibition; Pep-AMC fluorescence; inhibition, % at 11.5 µM; 370,000 compounds, 0.55% hits; in the data active = inhibition above about 30%
Numbers stand for hits; i = inactive; nt = no result given. This is a sample that favours compounds with a hit; in the whole collection about 2% have one here.

SMILES	PrP 5UTR inh	BJeLR lethal	PrPC surface inh	PfHsp40 rescue	Y pestis TopoI	CCHF vOTU inh
CC1CCCCN1C(=O)c1cccc(NC2=C(Cl)C(=O)N(Cc3ccccc3)C2=O)c1 (stereo not drawn)	i	nt	nt	31	i	nt
COc1ccc(C)cc1NC(=O)C(c1ccccc1)N1CCN(CC(=O)N2CCOCC2)CC1 (stereo not drawn)	i	nt	i	i	i	i
COc1ccc(Cl)cc1C(=O)Nc1ccc(NC(C)=O)cc1	i	i	i	i	i	i
CNC12CCc3cc(OC)c(OC)c(c31)-c1cc3c(cc1C2)OCO3 (stereo not drawn)	nt	nt	i	nt	nt	i
O=C(Nc1nc(Cc2ccccc2)c(Cc2ccccc2)n1Cc1ccccc1)c1ccccc1	nt	nt	i	nt	nt	i
Cc1ccc(NC(=S)NC(=O)C2CCCC2)c(Br)c1	i	nt	i	119	i	i
COC(=O)C1=C(C)N(Cc2ccccc2C(F)(F)F)C(=NCc2ccc3c(c2)OCO3)NC1c1ccccc1C(F)(F)F (stereo not drawn)	nt	nt	i	nt	nt	i
Nc1nc(CCl)nc(Nc2ccc3ccccc3c2)n1	i	114	i	i	i	i
O=C(CNC(=O)c1cccc(Cl)c1)Nc1ccc(Br)cc1C(=O)c1ccccc1	i	i	i	35.6	i	i
COc1ccc([N+](=O)[O-])cc1NC(=O)C(C)OC(=O)c1ccccc1C(=O)c1ccc(Cl)cc1 (stereo not drawn)	i	i	i	72	i	i
O=C(Nc1nnc(-c2ccccc2)o1)c1ccc(Cl)cc1	i	i	i	251.6	i	i
COc1ccc2c(c1)OC[C@H]1[C@H]2N2C(=O)c3cc(C)ccc3NC(=O)[C@@]2(C)[C@H]1c1ccccc1	i	nt	nt	297	i	nt
COc1ccccc1NC(=S)NN=C(C)c1ccccn1	i	nt	i	179.8	i	i
Cc1[nH]n(-c2ccccc2)c(=O)c1/C=N/Nc1nncc(-c2ccccc2)n1	i	57	i	262	i	i
Cc1ccc2[nH]c3c(N4CCN(Cc5ccccc5)CC4)ncnc3c2c1	i	i	29	i	i	i
COc1cccc(NC(=O)C/C(C)=N/NC(=O)c2ccccc2Cl)c1	i	i	i	38.6	i	i
CC/C(=N\Nc1ccc([N+](=O)[O-])cc1)c1ccccc1	i	i	nt	430	i	nt
CC(C)(C)C1=Nn2c(nnc2-c2ccc(C(C)(C)C)cc2)SC1	nt	nt	i	nt	nt	i
C[C@H]1Cn2cnc(C(=O)N3CCN(c4ccccc4)CC3)c2C(=O)N1	nt	nt	i	nt	nt	i
COc1ccc(/C=C2\CC3(OC(=O)c4cccc(F)c4)CCCN2C3)cc1 (stereo not drawn)	nt	nt	i	nt	nt	i
Nc1ccc(F)c(CN2CCN(c3ncc(Cc4ccccc4)cn3)CC2)c1	nt	nt	i	nt	nt	i
COc1ccc2cnn(CCOc3cc(C)ccc3C(C)C)c(=O)c2c1OC	i	i	i	320	i	i
O=C1C=CC(=O)N1c1ccc2ccccc2c1	i	nt	i	766.4	i	i
O=C(c1cccc(COc2ccc(Cl)cc2Cl)c1)N1CCN(c2ccccn2)CC1	i	i	i	28	i	i
C=CCc1cccc(C=Nc2ccc(Br)cc2)c1O	i	i	i	i	i	i
SMILES	PrP 5UTR inh	BJeLR lethal	PrPC surface inh	PfHsp40 rescue	Y pestis TopoI	CCHF vOTU inh
O=C(CSc1ccc(-c2ccco2)nn1)N1CCCC1	i	i	i	i	i	i
CCCOc1ccc(S(=O)(=O)n2cc(F)c(=O)[nH]c2=O)cc1	i	i	i	162	i	i
Cn1c(COc2ccc3ccccc3c2)nnc1SCC(=O)OC1CCCCC1	i	i	i	49.0	i	i
Cc1cc(C)nc(NC(=O)/C=C/c2cccs2)c1	i	i	i	i	i	i
CCC(=O)N1CCc2cc(Br)c(S(=O)(=O)NC3CCN(Cc4ccccc4)CC3)cc21	nt	nt	i	nt	nt	i
COC(=O)C1CN(C2CC2)CCS(=O)(=O)N1Cc1cn(Cc2ccc(F)cc2)nn1 (stereo not drawn)	nt	nt	i	nt	nt	i
COc1ccc(Cn2cc(CN3[C@@H](c4ccccc4)COc4cc(Br)ccc4S3(=O)=O)nn2)cc1	nt	nt	i	nt	nt	i
CC(C)(C)c1ccc(NC(=O)COC(=O)c2ccc([N+](=O)[O-])s2)cc1	i	nt	i	i	i	i
Cc1ccc(Cn2cc(CN3[C@H](C)COc4cc(Br)ccc4S3(=O)=O)nn2)cc1	nt	nt	i	nt	nt	i
O=C(Nc1ccc(F)cc1)OCc1cn(Cc2ccccc2C(F)(F)F)nn1	nt	nt	i	nt	nt	i
Nc1nc2c(ncn2[C@@H]2O[C@H](C(=O)NCC(c3ccccc3)c3ccccc3)[C@@H](O)[C@H]2O)c(=O)[nH]1	nt	nt	i	nt	nt	i
CC(c1c[nH]c2ccccc12)c1cn(C)c2ccccc12 (stereo not drawn)	nt	nt	i	nt	nt	i
c1ccc(CN2CCN(c3ncnc4c3[nH]c3ccccc34)CC2)cc1	i	i	56	i	i	i
CC(C)(C)CNC(=O)[C@]1(C)CCC[C@@]2(C)C3CC[C@@]4(C)C[C@]3(CCC21)CC4=O (stereo partly drawn)	i	nt	i	i	i	i
CCN1/C(=C/C=C/C=C/c2sc3ccccc3[n+]2CC)Sc2ccccc21	nt	69	nt	nt	nt	nt
O=C(Nc1cccc(Cl)c1)N1CCc2ccccc2C1	i	i	i	44.1	i	i
CCC(=O)OCCCN1CCC2(CCC(c3ccccc3)CC2)C1=O (stereo not drawn)	nt	nt	i	nt	nt	i
Cc1ccc(-n2[nH]c(C)c(/C=N/NC(=O)c3ccc(O)cc3O)c2=O)cc1	i	i	nt	76	i	nt
O=C1c2cc(Br)ccc2N(Cc2ccc(Br)cc2)S(=O)(=O)C1c1cc(Cl)c(Cl)cc1[N+](=O)[O-] (stereo not drawn)	i	nt	nt	143.3	i	nt
Cc1cccc(N2CCN(CC(=O)N(C)Cc3ccccc3)CC2C)c1 (stereo not drawn)	i	i	i	44	i	i
COc1ccc(CC(=O)NCc2ccc3c(c2)cc(C)n3C)cc1OC	i	i	i	i	i	i
Cc1onc(-c2ccccc2)c1C(=O)NNC(=O)c1ccccc1O	i	i	i	68	i	i
COC(=O)c1cc2c(c3c4cc(OC)ccc4n(S(=O)(=O)c4ccc(F)cc4)c13)C(=O)N(Cc1ccccc1)C2	nt	nt	i	nt	nt	i
c1ccc(CSc2ccc(-c3ccccn3)nn2)cc1	i	i	i	112	i	i
C=C1C(=O)[C@]23C[C@H]1CCC2[C@@]1(C)C(C[C@@H]3O)[C@](C)(C(=O)OC)CC[C@@H]1OC(C)=O (stereo partly drawn)	nt	nt	68.2	nt	nt	i
SMILES	PrP 5UTR inh	BJeLR lethal	PrPC surface inh	PfHsp40 rescue	Y pestis TopoI	CCHF vOTU inh
O=C(N/N=C/c1ccc[nH]1)c1sc2ccccc2c1Cl	i	i	i	498	i	i
Cc1ccccc1C(=O)NC1CCCCN(Cc2cccc(F)c2)C1=O (stereo not drawn)	nt	nt	i	nt	nt	i
Cc1ccc(C(=O)N/C(=C\c2ccc3c(c2)OCO3)C(=O)N2CCOCC2)cc1	i	i	i	i	i	i
CN(C(=O)c1cccc(COc2ccc(Cl)cc2Cl)c1)c1ccccc1	i	i	i	i	51	i
O=C(c1cccc(F)c1)N1CCN(C2CCCCC2)CC1	i	i	i	54	i	i
NC(=O)c1c(N)[nH]c(C(=O)c2ccccc2)c1-c1ccccc1Cl	nt	nt	i	nt	nt	i
